High-throughput results: PubChem, Broad Institute
Tg IFNy HTS: inhibitors of Toxoplasma gondii growth with IFN-gamma; Toxoplasma gondii growth in IFN-gamma-treated host cells; hits give low values; activity change, negative = inhibition, % (no concentration beside the values); 69,000 tested, 3.8% active; in the data active = activity change below about -70%, passing the limit was not always enough;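 note: host cells are HeLa cells infected with Toxoplasma gondii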
Numbers without * were called inactive; i = inactive; ! = not active in a repeat. This excerpt belongs to a sample that is enriched for hits.

SMILES	Tg IFNy HTS
Cc1nc(CN2CCN(C(=O)c3cnn(Cc4ccccc4)c3)CC2)no1	18
Cc1nc(CC(=O)N2CCCCC2c2[nH]ncc2C)cs1 (stereo not given)	-34
Cc1cccc2c(-c3ccncn3)c[nH]c12	39
CCc1cc(=O)oc2cc3occ(-c4ccc(OC)c(F)c4)c3cc12	-78*
O=C(Nc1cccnc1)OCCN1CCOC1=O	8
CCc1ncnc2c1CCN(C(=O)Cc1ccccn1)CC2	-39
FC(F)(F)c1cc(-c2nnc(N3CCCC3)o2)cc(C(F)(F)F)c1	40
COc1cc(-c2coc3cc(OCc4ccccc4)c(OC)c(O)c3c2=O)cc(O)c1OC	-86*
COC(=O)c1cc(OC)c(OC)cc1NC(=O)c1cnc(N(C)C)nc1C(F)(F)F	27
Fc1cccc(Cl)c1Cn1nnc(N2CCCCC2)n1	-23
COc1ccc(-c2nc(N(C)Cc3ccccc3)c3ccccc3n2)cc1	15
C[C@@H]1CN([C@H](C)CO)C(=O)c2cc(N(C)C)ccc2O[C@H]1CN(C)Cc1ccc(Oc2ccccc2)cc1	60
CN(C)C(=O)CN1CCC2(CCCN2Cc2cnn(C)c2)CC1	-55
CN(Cc1nc2ccccc2n1C)C(=O)C(C)(C)NC(=O)c1cccs1	8
COc1ccc(C(=O)N2C[C@@H]3[C@H](c4ccccc42)[C@@H](CO)N3C(=O)Cc2ccccn2)cc1	-5
CN(C)CCCOc1cccc(C(=O)O)c1	-15
Cc1noc(-c2ccnc(-n3ncc(C(=O)NCCc4c[nH]c5ccccc45)c3C)c2)n1	3
Cc1ccccc1-c1ccc([C@@H]2[C@@H](CO)N3C(=O)CN(C(=O)c4ccncc4)C[C@@H]23)cc1	-43
CCOC(=O)c1cc(C)nc2c1c(=O)n(Cc1nc(-c3ccc(C)cc3)oc1C)c(=O)n2C	8
CSc1ccc(-c2nc(NC(C)=O)c3c(=O)oc4ccccc4c3n2)cc1	59
CC(Nc1ncnc2ccccc12)c1ccccc1 (stereo not given)	-93*
COCCN(C)C(=O)c1ccc2nnc3ncn(Cc4ccccc4)c3c2c1	74
COc1ccccc1OC1CCN(C(=O)c2cccc(O)c2C)CC1	-5
Cc1cc(C(=O)N2CCC(c3nc(N4CCC(C)CC4)ncc3S(C)(=O)=O)CC2)on1	-13
Cn1ncc(C(=O)Sc2ccc(Cl)cc2)c1-n1cccc1	-94*
SMILES	Tg IFNy HTS
CNC[C@@H]1OCc2cn(nn2)CCCC(=O)N([C@@H](C)CO)C[C@@H]1C	125
CSc1nccc(-c2ccc(O)cc2)n1	-78*
Cc1ccc(CSC2=Nc3ccccc3C3=NC(CCC(=O)NC4CCCCC4)C(=O)N23)cc1 (stereo not given)	23
O=c1oc2ccccc2n1C1CCCN(CC2=Cc3ccccc3OC2)C1 (stereo not given)	2
CC(=O)Nc1ccc(Cl)c(C(=O)N(C)Cc2ccc3nonc3c2)c1	-44
CCc1cc(=O)[nH]c(NC2CCN(C(=O)N3c4ccccc4Sc4ccccc43)CC2)n1	-117*
CC1(C)CCC(CN2CCN(c3ccc(C(=O)NS(=O)(=O)c4ccc(NCC5CCOCC5)c([N+](=O)[O-])c4)c(Oc4cnc5[nH]ccc5c4)c3)CC2)=C(c2ccc(Cl)cc2)C1	-80*
CCCn1nnnc1SCC(=O)N1C(C)CCCC1C (stereo not given)	-76*
C[C@H](CO)N1C[C@H](C)[C@H](CN(C)C(=O)c2ccncc2)OCCCC[C@H](C)Oc2ccc(NS(=O)(=O)c3cccs3)cc2C1=O	-47
CC(C)NC(=O)[C@H]1C[C@@H]2OCC[C@@H]2N(Cc2ccc3ccccc3n2)C1	5
CN1C(=O)CCC2C1CCN2C(=O)c1ccc2[nH]ccc2c1 (stereo not given)	-97*
COc1ccc(CN(C)C[C@H]2Oc3ccc(NC(=O)Nc4ccc5c(c4)OCO5)cc3CC(=O)N([C@@H](C)CO)C[C@H]2C)cc1	-53
COc1ccc(-c2nc(CN3CCCC3c3ccccn3)c(C)o2)cc1 (stereo not given)	7
O=C(Cn1c(=O)cc(C(=O)N2CCCC2)c2ccccc21)Nc1ccc(F)c(Cl)c1	7
Cn1c(=O)c2nc3ccccc3nc2n(C)c1=O	-13
Cc1cc(C(=O)Nc2ccccc2C(=O)O)c(C)o1	-9
Cc1ccc(Nc2ccc(C(=O)N3CCCCC3)cn2)cc1	312
CN1C[C@@H]2[C@H](c3ccccc31)[C@H](CO)N2S(=O)(=O)c1ccccc1	5
Cc1ccc(C)c(-c2nc(CSc3nc4c(=O)[nH]cnc4n3-c3ccccc3)c(C)o2)c1	-80*
CCOCCCNC(c1ccccc1)c1ccncc1 (stereo not given)	3
CO[C@@H](C(=O)N(C)C[C@H]1OCc2ccccc2-c2ccccc2C(=O)N([C@@H](C)CO)C[C@H]1C)c1ccccc1	-12
Cc1nccn1-c1ccccc1CNC1CCC2(CCNCC2)CC1	3
Cc1oc(-c2ccc(NC(=O)Cc3cccc(F)c3)cc2)nc1Cn1cccn1	-87*
Nc1ccc(N2CCOCC2)c(C(=O)N2CCCC2)c1	67
CCN1CCC2(CC1)OC(=O)C(C)=C2C(=O)NCCCN(C)Cc1ccccc1	82
SMILES	Tg IFNy HTS
CCN1c2cc(C)ccc2-n2cccc2C12CCN(C(=O)c1ccc(OC)cc1)CC2	-90*
O=C(Cn1ncc2c(N3CCCCCC3)ncnc21)NCc1ccc(Br)cc1	-93*
COCCO[C@@H]1C[C@@H]2CN(C(=O)c3cscn3)CCN2C1	4
Cc1nnsc1C(=O)n1nc(C(C)(C)C)cc1C(C)(C)C	-41
O=C(c1cccnc1)N1CCc2c([nH]c3ccccc23)C1c1ccc(Cl)cc1 (stereo not given)	-114*
O=c1[nH]cnc2c1sc1nc(-c3ccccc3)cc(-c3ccccc3)c12	-9
COCCN(Cc1nccs1)C(=O)C1CC2(CCNCC2)CN1 (stereo not given)	1
COc1ccc2nc(NC(=O)COc3cccc(C)c3)sc2c1	-2
C=CCO[C@H]1CN(C(=O)c2ccnnc2)[C@H]2COC[C@@H]12	-4
Cc1ccc(S(=O)(=O)N2[C@@H]3CNC[C@H]2C3c2ccc(/C=C/c3ccccc3)cc2)cc1 (stereo not given in full)	-44
COc1ccc2c3c(n(C)c2c1)[C@H](CO)N(S(C)(=O)=O)CC31CCN(C(=O)c2ccccn2)CC1	7
COc1cccc(-c2ccc(O)cc2)n1	28
c1csc(-c2cnc(N3CCCC3)nc2-c2nccs2)c1	-8
O=C(CCN1CCCCC1)N[C@H]1CC[C@H](CCn2cc(-c3cccc(F)c3)nn2)O[C@@H]1CO	-10
COc1ccc(-c2nc(Cn3nnc(C(=O)Nc4ccccc4F)c3C)c(C)o2)c(OC)c1	61
Cc1ccc(C)c(OCCCN(C)C(=O)c2cn3c(n2)CNCC3)c1	-3
CCN(CC)C(=O)C1Cn2ccnc2C2(CCN(CC(C)C)CC2)O1 (stereo not given)	-51
Cc1nc2ccccn2c1CC(=O)NCc1cccnc1N1CCOCC1	20
